Data as given in the supplement of paper PMC8728848.
This excerpt belongs to a sample that is enriched for the strongest signals.

Assays:
Test in all cases: glycan array binding signal (z-score within array); higher = stronger binding
Details in all cases: glycan notation: IUPAC condensed, linker removed
[1] = molecular target: Fuc(a1-2)Gal(b1-3)GalNAc(b1-4)[Neu5Ac(a2-3)]Gal(b1-4)Glc
Method in brief: (§1)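 The binding signal is a Z-score computed within each array. Data were drawn from 3228 arrays in the Consortium for Functional Glycomics database, restricted to those with a known protein sequence. Scores were averaged over arrays of the same protein sequence at different concentrations or buffers, and over linkers, and negative values can be taken as non-binding.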

[2] = molecular target: Fuc(a1-2)Gal(b1-3)GlcNAc6S
Method in brief: as §1

[3] = molecular target: Fuc(a1-2)Gal(b1-3)[Fuc(a1-4)]GlcNAc
Method in brief: as §1

[4] = molecular target: Fuc(a1-2)Gal(b1-4)GlcNAc(b1-2)[Fuc(a1-2)Gal(b1-4)GlcNAc(b1-4)]Man(a1-3)[Fuc(a1-2)Gal(b1-4)GlcNAc(b1-2)Man(a1-6)]Man(b1-4)GlcNAc(b1-4)GlcNAc
Method in brief: as §1

[5] = molecular target: Fuc(a1-2)Gal(b1-4)GlcNAc(b1-6)GalNAc
Method in brief: as §1

[6] = molecular target: Fuc(a1-2)Gal6S(b1-4)Glc6S
Method in brief: as §1

[7] = molecular target: Fuc(a1-2)[Gal(a1-3)]Gal(b1-4)GlcNAc(b1-2)Man(a1-3)[Fuc(a1-2)[Gal(a1-3)]Gal(b1-4)GlcNAc(b1-2)Man(a1-6)]Man(b1-4)GlcNAc(b1-4)[Fuc(a1-6)]GlcNAc
Method in brief: as §1

[8] = molecular target: Fuc(a1-2)[Gal(a1-3)]Gal(b1-4)GlcNAc(b1-3)[Fuc(a1-2)[Gal(a1-3)]Gal(b1-4)GlcNAc(b1-6)]GalNAc
Method in brief: as §1

[9] = molecular target: Fuc(a1-2)[Gal(a1-3)]Gal(b1-4)GlcNAc(b1-6)GalNAc
Method in brief: as §1

[10] = molecular target: Fuc(a1-2)[Gal(a1-3)]Gal(b1-4)[Fuc(a1-3)]Glc
Method in brief: as §1

[11] = molecular target: Fuc(a1-2)[GalNAc(a1-3)]Gal(b1-3)GlcNAc(b1-3)GalNAc
Method in brief: as §1

[12] = molecular target: Fuc(a1-2)[GalNAc(a1-3)]Gal(b1-4)[Fuc(a1-3)]GlcNAc
Method in brief: as §1

[13] = molecular target: Fuc(a1-2)[GalNAc(a1-3)]Gal(b1-4)[Fuc(a1-3)]GlcNAc(b1-3)GalNAc
Method in brief: as §1

[14] = molecular target: Fuc(a1-3)[Gal(b1-4)]Glc6S
Method in brief: as §1

[15] = molecular target: Fuc(a1-3)[Gal(b1-4)]GlcNAc(b1-2)Man(a1-3)[Fuc(a1-3)[Gal(b1-4)]GlcNAc(b1-2)Man(a1-6)]Man(b1-4)GlcNAc(b1-4)GlcNAc
Method in brief: as §1

[16] = molecular target: Gal(a1-3)Gal
Method in brief: as §1

[17] = molecular target: Gal(a1-3)Gal(b1-3)GlcNAc(b1-6)GalNAc
Method in brief: as §1

[18] = molecular target: Gal(b1-3)GalNAc
Method in brief: as §1

[19] = molecular target: Gal(b1-3)GalNAc(b1-3)Gal(a1-4)Gal(b1-4)Glc
Method in brief: as §1

[20] = molecular target: Gal(b1-3)GalNAc(b1-4)[Neu5Ac(a2-3)]Gal(b1-4)Glc
Method in brief: as §1

[21] = molecular target: Gal(b1-3)GlcNAc(a1-3)Gal(b1-4)GlcNAc
Method in brief: as §1

[22] = molecular target: Gal(b1-3)GlcNAc(b1-3)Gal(b1-4)Glc
Method in brief: as §1

[23] = molecular target: Gal(b1-3)GlcNAc(b1-3)Gal(b1-4)GlcNAc(b1-6)[Gal(b1-3)GlcNAc(b1-3)]Gal(b1-4)Glc
Method in brief: as §1

[24] = molecular target: Gal(b1-3)GlcNAc(b1-3)GalNAc
Method in brief: as §1

[25] = molecular target: Gal(b1-3)[Fuc(a1-4)]GlcNAc(b1-3)Gal(b1-4)[Fuc(a1-3)]GlcNAc
Method in brief: as §1

[26] = molecular target: Gal(b1-4)Glc
Method in brief: as §1

[27] = molecular target: Gal(b1-4)GlcNAc(b1-2)Man(a1-3)[Gal(b1-4)GlcNAc(b1-2)Man(a1-6)]Man(b1-4)GlcNAc(b1-4)GlcNAc
Method in brief: as §1

[28] = molecular target: Gal(b1-4)GlcNAc(b1-2)Man(a1-3)[Gal(b1-4)GlcNAc(b1-2)Man(a1-6)][Gal(b1-4)GlcNAc(b1-4)]Man(b1-4)GlcNAc(b1-4)[Fuc(a1-6)]GlcNAc
Method in brief: as §1

[29] = molecular target: Gal(b1-4)GlcNAc(b1-2)Man(a1-6)Man(b1-4)GlcNAc(b1-4)GlcNAc
Method in brief: as §1

[30] = molecular target: Gal(b1-4)GlcNAc(b1-3)Gal(b1-4)GlcNAc(b1-3)Gal(b1-4)GlcNAc
Method in brief: as §1

[31] = molecular target: Gal(b1-4)GlcNAc(b1-3)Gal(b1-4)GlcNAc(b1-3)Gal(b1-4)GlcNAc(b1-2)Man(a1-3)[Gal(b1-4)GlcNAc(b1-3)Gal(b1-4)GlcNAc(b1-3)Gal(b1-4)GlcNAc(b1-2)Man(a1-6)]Man(b1-4)GlcNAc(b1-4)[Fuc(a1-6)]GlcNAc
Method in brief: as §1

[32] = molecular target: Gal3S(b1-4)Glc
Method in brief: as §1

[33] = molecular target: Gal6S(b1-3)GlcNAc
Method in brief: as §1

[34] = molecular target: GalNAc(a1-3)GalNAc(b1-3)Gal(a1-4)Gal(b1-4)Glc
Method in brief: as §1

[35] = molecular target: GalNAc(b1-4)Gal(b1-4)Glc
Method in brief: as §1

[36] = molecular target: GlcNAc(a1-4)Gal(b1-3)GlcNAc
Method in brief: as §1

[37] = molecular target: GlcNAc(b1-2)[GlcNAc(b1-4)]Man(a1-3)[GlcNAc(b1-2)Man(a1-6)]Man(b1-4)GlcNAc(b1-4)GlcNAc
Method in brief: as §1

[38] = molecular target: GlcNAc(b1-2)[GlcNAc(b1-6)]Man(a1-6)[GlcNAc(b1-2)Man(a1-3)]Man(b1-4)GlcNAc(b1-4)GlcNAc
Method in brief: as §1

[39] = molecular target: GlcNAc(b1-3)Gal(b1-4)GlcNAc(b1-3)Gal(b1-4)GlcNAc(b1-3)Gal(b1-4)GlcNAc(b1-2)[GlcNAc(b1-3)Gal(b1-4)GlcNAc(b1-3)Gal(b1-4)GlcNAc(b1-3)Gal(b1-4)GlcNAc(b1-6)]Man(a1-6)[GlcNAc(b1-3)Gal(b1-4)GlcNAc(b1-3)Gal(b1-4)GlcNAc(b1-3)Gal(b1-4)GlcNAc(b1-2)Man(a1-3)]Man(b1-4)GlcNAc(b1-4)[Fuc(a1-6)]GlcNAc
Method in brief: as §1

[40] = molecular target: GlcNAc(b1-3)[GlcNAc(b1-6)]Gal(b1-4)GlcNAc
Method in brief: as §1

[41] = molecular target: Man(a1-2)Man(a1-3)[Man(a1-2)Man(a1-6)]Man(a1-6)[Man(a1-2)Man(a1-2)Man(a1-3)]Man(b1-4)GlcNAc(b1-4)GlcNAc
Method in brief: as §1

[42] = molecular target: Man(a1-3)[Man(a1-6)]Man(a1-6)[Man(a1-3)]Man
Method in brief: as §1

[43] = molecular target: Man(b1-4)GlcNAc
Method in brief: as §1

[44] = molecular target: Neu5Ac(a2-3)Gal(b1-3)GalNAc6S
Method in brief: as §1

[45] = molecular target: Neu5Ac(a2-3)Gal(b1-3)GlcNAc
Method in brief: as §1

[46] = molecular target: Neu5Ac(a2-3)Gal(b1-3)GlcNAc(b1-3)GalNAc
Method in brief: as §1

[47] = molecular target: Neu5Ac(a2-3)Gal(b1-3)[GlcNAc(b1-6)]GalNAc
Method in brief: as §1

[48] = molecular target: Neu5Ac(a2-3)Gal(b1-4)GlcNAc(b1-2)[Neu5Ac(a2-3)Gal(b1-4)GlcNAc(b1-6)]Man(a1-6)[Neu5Ac(a2-3)Gal(b1-4)GlcNAc(b1-2)Man(a1-3)][GlcNAc(b1-4)]Man(b1-4)GlcNAc(b1-4)GlcNAc
Method in brief: as §1

[49] = molecular target: Neu5Ac(a2-3)Gal(b1-4)GlcNAc(b1-3)Gal(b1-4)GlcNAc(b1-2)Man(a1-3)[Neu5Ac(a2-3)Gal(b1-4)GlcNAc(b1-3)Gal(b1-4)GlcNAc(b1-2)Man(a1-6)]Man(b1-4)GlcNAc(b1-4)GlcNAc
Method in brief: as §1

[50] = molecular target: Neu5Ac(a2-3)Gal(b1-4)GlcNAc(b1-3)Gal(b1-4)GlcNAc(b1-3)[Neu5Ac(a2-3)Gal(b1-4)GlcNAc(b1-3)Gal(b1-4)GlcNAc(b1-6)]GalNAc
Method in brief: as §1

[51] = molecular target: Neu5Ac(a2-3)Gal(b1-4)[Fuc(a1-3)]GlcNAc
Method in brief: as §1

[52] = molecular target: Neu5Ac(a2-3)Gal(b1-4)[Fuc(a1-3)]GlcNAc(b1-3)GalNAc
Method in brief: as §1

[53] = molecular target: Neu5Ac(a2-3)Gal(b1-4)[Fuc(a1-3)]GlcNAc6S
Method in brief: as §1

[54] = molecular target: Neu5Ac(a2-6)Gal(b1-4)GlcNAc(b1-2)[Neu5Ac(a2-6)Gal(b1-4)GlcNAc(b1-4)]Man(a1-3)[GlcNAc(b1-4)][Neu5Ac(a2-6)Gal(b1-4)GlcNAc(b1-4)Man(a1-6)]Man(b1-4)GlcNAc(b1-4)GlcNAc
Method in brief: as §1

[55] = molecular target: Neu5Ac(a2-6)Gal(b1-4)GlcNAc(b1-3)Gal(b1-4)GlcNAc(b1-3)Gal(b1-4)GlcNAc(b1-2)Man(a1-3)[Neu5Ac(a2-6)Gal(b1-4)GlcNAc(b1-3)Gal(b1-4)GlcNAc(b1-3)Gal(b1-4)GlcNAc(b1-2)Man(a1-6)]GalNAc
Method in brief: as §1

[56] = molecular target: Neu5Ac(a2-6)Gal(b1-4)GlcNAc(b1-6)GalNAc
Method in brief: as §1

[57] = molecular target: Neu5Ac(a2-8)Neu5Ac
Method in brief: as §1

[58] = molecular target: Neu5Ac(a2-8)Neu5Ac(a2-3)[GalNAc(b1-4)]Gal(b1-4)Glc
Method in brief: as §1

B1: Pwp5 ND (Candida glabrata) (protein)
chain: MGSSHHHHHHSSGLVPRGSHMASANPVPLTNVCYFPEEYPRQAGFRAITAGLASTILQGSVDELLNYSGLSSLTTQQTTTTTPNFQLPTLPLPTNVYGLTVVPLYLLVQLQGYFVPPVSGQYTFSLENTNDAAIIFFGNPSAFPCGDLSAWPQASADDITVTDGTFPSRTLFLKAGVAYPMRISYYNSLGSGNLAVSFTDPGGTKRTNWNGYIWRYNSCSTCTYT
glycan array binding signal (z-score) [1]: -0.235
glycan array binding signal (z-score) [2]: -0.214
glycan array binding signal (z-score) [3]: 0.311
glycan array binding signal (z-score) [4]: 2.82
glycan array binding signal (z-score) [5]: 3.91
glycan array binding signal (z-score) [6]: 2.41
glycan array binding signal (z-score) [7]: 0.284
glycan array binding signal (z-score) [8]: -0.58
glycan array binding signal (z-score) [9]: 0.176
glycan array binding signal (z-score) [10]: -0.527
glycan array binding signal (z-score) [11]: 0.59
glycan array binding signal (z-score) [12]: -0.827
glycan array binding signal (z-score) [13]: -0.156
glycan array binding signal (z-score) [14]: 3.45
glycan array binding signal (z-score) [15]: 1.55
glycan array binding signal (z-score) [16]: -0.029
glycan array binding signal (z-score) [17]: -0.579
glycan array binding signal (z-score) [18]: -0.212
glycan array binding signal (z-score) [19]: 3.41
glycan array binding signal (z-score) [20]: -0.51
glycan array binding signal (z-score) [21]: -0.125
glycan array binding signal (z-score) [22]: -0.276
glycan array binding signal (z-score) [23]: -0.519
glycan array binding signal (z-score) [24]: -0.596
glycan array binding signal (z-score) [25]: 0.251
glycan array binding signal (z-score) [26]: -0.548
glycan array binding signal (z-score) [27]: -0.247
glycan array binding signal (z-score) [28]: -0.557
glycan array binding signal (z-score) [29]: 0.775
glycan array binding signal (z-score) [30]: -0.555
glycan array binding signal (z-score) [31]: 3.19
glycan array binding signal (z-score) [32]: -0.405
glycan array binding signal (z-score) [33]: -0.366
glycan array binding signal (z-score) [34]: -0.548
glycan array binding signal (z-score) [35]: 0.779
glycan array binding signal (z-score) [36]: -0.557
glycan array binding signal (z-score) [37]: -0.667
glycan array binding signal (z-score) [38]: 3.15
glycan array binding signal (z-score) [39]: 1.57
glycan array binding signal (z-score) [40]: -0.152
glycan array binding signal (z-score) [41]: -0.293
glycan array binding signal (z-score) [42]: 5.77
glycan array binding signal (z-score) [43]: -0.41
glycan array binding signal (z-score) [44]: -0.411
glycan array binding signal (z-score) [45]: 0.287
glycan array binding signal (z-score) [46]: 0.055
glycan array binding signal (z-score) [47]: -0.173
glycan array binding signal (z-score) [48]: 13
glycan array binding signal (z-score) [49]: -0.247
glycan array binding signal (z-score) [50]: 4.41
glycan array binding signal (z-score) [51]: -0.271
glycan array binding signal (z-score) [52]: -0.138
glycan array binding signal (z-score) [53]: 0.989
glycan array binding signal (z-score) [54]: -0.613
glycan array binding signal (z-score) [55]: 3.34
glycan array binding signal (z-score) [56]: 3.96
glycan array binding signal (z-score) [57]: 0.246
glycan array binding signal (z-score) [58]: 0.315
